Results reported in ChEMBL document CHEMBL3433997, “St. Jude Leishmania screening dataset” (2016).

Key:
Format in all cases: functional
[1] = target: Solute carrier family 2, facilitated glucose transporter member 1 (Homo sapiens) (UniProt P11166); experiment: ST_JUDE_LEISH: Cytotoxicity at 2uM final concentration against transgenic Leishmania Mexicana promastigotes LmGLUT1 that are glucose transport deficient and complemented with the human glucose transporter GLUT1. Activity is measured by DNA content using SYBR green in vitro
Solute carrier family 2, facilitated glucose transporter member 1 (Homo sapiens), sequence (P11166 whole entry): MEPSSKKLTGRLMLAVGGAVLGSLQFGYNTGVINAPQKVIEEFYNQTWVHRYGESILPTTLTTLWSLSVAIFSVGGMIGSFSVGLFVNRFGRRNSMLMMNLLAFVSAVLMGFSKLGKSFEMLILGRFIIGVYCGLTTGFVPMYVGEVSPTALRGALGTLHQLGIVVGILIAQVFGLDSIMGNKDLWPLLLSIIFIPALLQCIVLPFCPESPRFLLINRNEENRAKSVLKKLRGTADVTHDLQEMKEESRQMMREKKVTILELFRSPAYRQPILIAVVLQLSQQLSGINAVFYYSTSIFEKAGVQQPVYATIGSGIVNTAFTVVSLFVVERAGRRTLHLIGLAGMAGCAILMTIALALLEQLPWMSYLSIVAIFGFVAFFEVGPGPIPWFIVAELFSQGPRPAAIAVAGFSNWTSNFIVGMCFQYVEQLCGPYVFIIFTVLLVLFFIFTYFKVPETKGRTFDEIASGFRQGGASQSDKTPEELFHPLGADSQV

[2] = target: Hexose transporter 1 (Plasmodium falciparum) (UniProt O97467); experiment: ST_JUDE_LEISH: Cytotoxicity at 2uM final concentration against transgenic Leishmania Mexicana promastigotes LmPfHT that are glucose transport deficient and complemented with the Plasmodium falciparum hexose transporter. Activity is measured by DNA content using SYBR green in vitro
[3] = target: Glucose transporter (Leishmania mexicana) (UniProt O61059); experiment: ST_JUDE_LEISH: Cytotoxicity at 2uM final concentration against transgenic Leishmania Mexicana promastigotes LmGT2 that are glucose transport deficient and complemented with the L. Mexicana glucose transporter 2. Activity is measured by DNA content using SYBR green in vitro

SMILES	inhibition [1]	inhibition [2]	inhibition [3]
O=C(CSc1nc(-c2ccccc2Cl)ns1)Nc1cccc(F)c1	-0.07%	-0.93%	5.3%
Cc1n[nH]c2cc(Nc3ccnc(Nc4cccc(CN5CCOCC5)c4)n3)ccc12	7.68%	6.54%	3.19%
C#Cc1cccc(NC(=O)[C@H](CC2CCCCC2)Nc2ccc(C#N)c3ccccc23)c1	2.22%	2.53%	1.87%
O=C(Nc1ccc(-c2oc(C(=O)NCCc3cccc(Cl)c3)cc2-c2ccncc2)cc1)Nc1cccc(Cl)c1	0.9%	1.65%	2.92%
O=C(/C=C/c1ccsc1)N1CCC(CCN2CCC(c3c[nH]c4ccccc34)CC2)CC1	2.34%	3.57%	6.24%
COc1ccc(NC(=O)/C=C/c2ccccc2Cl)cc1OCCN1CCC(Cc2cc3ccccc3[nH]2)CC1	3.32%	1.85%	-2.57%
CC(C)(C)c1ccc(-c2csc(NC(=O)CC(c3ccccc3)c3ccccc3)n2)cc1	1.4%	1.95%	2.07%
O=C(NCc1cccc(F)c1)Nc1cccc(-c2cccc(-c3nc4cc(C(F)(F)F)ccc4[nH]3)c2)c1	0.12%	2.8%	-2.1%
CCN(CC)CCN1C(=O)c2oc3ccc(F)cc3c(=O)c2C1c1cccc(Cl)c1 (stereo not drawn)	-2.07%	2.22%	4.25%
CCN(CC)CCN(Cc1ccc(-c2ccc(C(F)(F)F)cc2)cc1)C(=O)Cn1c(CCc2cccc(F)c2F)nc(=O)c2ccccc21	1.51%	0.95%	1.67%
N=c1n(CCN2CCCCC2)c2ccccc2n1CC(=O)c1cccc([N+](=O)[O-])c1	2.8%	4.32%	0.59%
